Measured values: PubChem BioAssay (EPA / NIEHS)
Values joined by “and” are separate entries in the source; they are usually repeats but may differ in a detail not shown here. Equal values may be shown once. Inconclusive results are not listed. More than one record can exist for a structure, and the calls need not agree. Active and inactive are the calls of the source. Rule for the calls, unless noted: active = hit-call score of the fitted dose curve at least 0.9, where 1 is the maximum; inconclusive = response in the unintended direction; inactive = score below 0.9.

Tests used:
[1] = molecular target: Bile acid receptor (Homo sapiens) (UniProt Q96RI1); assay: ATG_IR1_CIS: Attagene CIS-FACTORIAL HepG2 Assay for human Nuclear Receptor Subfamily 1 Group H Member 4 (NR1H4), IR1 submotif (AID 2282946; active = hit-call score of the fitted dose curve at least 0.9, where 1 is the maximum; inactive = score below 0.9); settings: IR1 reporter transcription, actives raise or lower the signal
Outline: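 HepG2 cells transiently transfected with multiplexed cis-element reporter units read endogenous transcription factor activity. After 24 h compound exposure, reporter mRNA was quantified by RT-PCR, fluorescent labelling, HpaI digestion and capillary electrophoresis; bidirectional fitting versus DMSO baseline.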

[2] = ATG_RORE_CIS: Attagene CIS-FACTORIAL HepG2 Assay for human RAR-related Orphan Receptor Element (RORE) (AID 2282959; active = hit-call score of the fitted dose curve at least 0.9, where 1 is the maximum; inactive = score below 0.9); settings: HepG2 Attagene cis-factorial RORE reporter, mRNA; actives raise or lower the signal
Outline: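 Fluorescence intensity of reporter-specific cDNA fragments, separated by capillary electrophoresis, gives the signal. Source: HepG2 liver cells transiently transfected with cis-element reporters and exposed 24 h; DMSO-normalized bidirectional fit.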

[3] = molecular target: Oxysterols receptor LXR-beta (Homo sapiens) (UniProt P55055); assay: ATG_LXRb_TRANS: Attagene TRANS-FACTORIAL HepG2 Assay for human Liver X Receptor beta (LXRb) (AID 2282981); settings: HepG2 Attagene TRANS GAL4-LXRb reporter, mRNA
Outline: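 After 24 h chemical treatment of transfected HepG2 cells carrying exogenous NR-Gal4 chimeras, reporter mRNA was quantified by fluorescent RT-PCR and capillary electrophoresis; activity taken as increase over DMSO controls.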

[4] = ATG_M_32_TRANS: Attagene TRANS-FACTORIAL HepG2 Assay for M32 Transcription Factor (Internal Marker) (AID 2282984); settings: HepG2 Attagene TRANS M32 internal marker reporter;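 note: transcript level of a background control reporter unit measured by RT-PCR and capillary electrophoresis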
Outline: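 Internal background reporter in transfected HepG2: after 24 h chemical exposure, RNA reverse-transcribed, reporter cDNA amplified, fluorescently labelled and HpaI-cut, then sized by capillary electrophoresis. Gain of signal fitted against DMSO control.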

[5] = molecular target: human RAR-related Orphan Receptor beta (RORb), RORB (gene 6096) (UniProt Q92753); assay: ATG_RORb_TRANS: Attagene TRANS-FACTORIAL HepG2 Assay for human RAR-related Orphan Receptor beta (RORb) (AID 2283010);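 for AC50: potency for increased reporter mRNA meaning activation of RORb-Gal4 chimera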
Outline: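 Transfect HepG2 with multiple GAL4-UAS reporter transcription units; dose chemicals for 24 h; isolate RNA, reverse-transcribe and PCR-amplify reporter sequences; label, digest and resolve fragments by capillary electrophoresis; fit increases relative to DMSO.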

[6] = molecular target: human Retinoid X Receptor beta (RXRb), RXRB (gene 6257) (UniProt P28702); assay: ATG_RXRb_TRANS: Attagene TRANS-FACTORIAL HepG2 Assay for human Retinoid X Receptor beta (RXRb) (AID 2283013)
Outline: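 Chimeric receptor-Gal4 activity was assessed in transiently transfected human HepG2 cells after 24 h exposure. Transcripts from GAL4-UAS reporters were quantified by fluorescent RT-PCR and capillary electrophoresis, with DMSO as negative control and baseline.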

[7] = TOX21_p53_BLA_p2_viability: Viability Assessment in the Tox21 HCT-116 p53 Agonism Beta-lactamase Assay, Phase 2 (AID 2283591);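 note: compound exposure lasted 16 h at 37 °C; actives lower the ATP signal meaning cytotoxicity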
Outline: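 Cytotoxicity readout: CellTiter-Glo ATP luminescence, 30 min at room temperature, after the beta-lactamase read. Cells were HCT116 exposed 16 h at 37C to compounds pin-transferred at 217-fold dilution from DMSO stocks.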

[8] = molecular target: Cellular tumor antigen p53 (Homo sapiens) (UniProt P04637); assay: TOX21_p53_BLA_p3_ratio: Tox21 HCT-116 p53 Agonism Beta-lactamase Assay, Ratio, Phase 3 (AID 2283596)
Outline: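 Cells were seeded at 4000/well, rested 5 h at 37C, then dosed with DMSO compound solutions (217-fold dilution) for 16 h. CCF4-AM substrate was loaded for 2 h at room temperature, and the 460/530 nm emission ratio was fitted for gain of signal versus DMSO.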

[9] = TOX21_p53_BLA_p4_viability: Viability Assessment in the Tox21 HCT-116 p53 Agonism Beta-lactamase Assay, Phase 4 (AID 2283597);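 note: hits lower the luminescence signal meaning cytotoxicity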
Outline: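 In this multiplexed secondary endpoint, HCT116 cells (4000 per well, compound at 5 h, 16 h treatment) received CellTiter-Glo after the beta-lactamase read. Luminescence after 30 min RT reflects ATP, and falling signal marks cytotoxicity.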

[10] = molecular target: Cellular tumor antigen p53 (Homo sapiens) (UniProt P04637); assay: TOX21_p53_BLA_p4_ratio: Tox21 HCT-116 p53 Agonism Beta-lactamase Assay, Ratio, Phase 4 (AID 2283601)
Outline: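 Signal is the blue/green (460nm/530nm) ratio of cleaved versus uncleaved CCF4-AM substrate, read after 2 h substrate loading. Cells were HCT116 carrying the p53-responsive beta-lactamase reporter, dosed 16 h at 37C, 5% CO2; CellTiter-Glo measured in parallel.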

[11] = ATG_PPRE_CIS: Attagene CIS-FACTORIAL HepG2 Assay for human Peroxisome Proliferator-activated Response Element (PPRE) (AID 2282958; active = hit-call score of the fitted dose curve at least 0.9, where 1 is the maximum; inactive = score below 0.9); settings: HepG2 PPRE cis-element reporter, Attagene transcription factor profiling; actives raise or lower the signal
Outline: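 Multiplexed reporter transcription units under cis-regulatory promoters were transfected into HepG2 cells to capture endogenous factor activity. A 24 h incubation preceded RNA isolation and fluorescent RT-PCR fragment analysis.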

[12] = molecular target: Nuclear receptor subfamily 4 group A member 2 (Homo sapiens) (UniProt P43354); assay: ATG_NURR1_TRANS: Attagene TRANS-FACTORIAL HepG2 Assay for human Nuclear Receptor Related Protein 1 (NURR1) (AID 2282985); settings: HepG2 Attagene TRANS reporter, mRNA readout
Outline: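 Reporter transcript induction, measured by RT-PCR with fluorescent labelling, HpaI digestion and capillary electrophoresis, after 24 hr dosing of human HepG2 cells transiently expressing an exogenous NR-Gal4 fusion with GAL4-UAS-driven reporters; DMSO as baseline.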

[13] = molecular target: human Peroxisome Proliferator-activated Receptor alpha (PPARa), PPARA (gene 5465) (UniProt Q07869); assay: ATG_PPARa_TRANS: Attagene TRANS-FACTORIAL HepG2 Assay for human Peroxisome Proliferator-activated Receptor alpha (PPARa) (AID 2283001);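 for AC50: potency for gain of reporter signal over DMSO so agonist or activator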
Outline: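 Reporter transcripts quantified by RT-PCR plus capillary electrophoresis after 24 h treatment, fitted upward relative to DMSO. Cells: human HepG2 transiently carrying multiple GAL4-UAS reporter units driven by NR-Gal4 chimeras.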

[14] = molecular target: human RAR-related Orphan Receptor gamma (RORg), RORC (gene 6097) (UniProt P51449); assay: ATG_RORg_TRANS: Attagene TRANS-FACTORIAL HepG2 Assay for human RAR-related Orphan Receptor gamma (RORg) (AID 2283011)
Outline: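 Chimeric RORg-Gal4 transactivation in transfected HepG2; 24 h exposure; RT-PCR/capillary electrophoresis readout of reporter mRNA, DMSO baseline.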

[15] = molecular target: Retinoic acid receptor RXR-alpha (Homo sapiens) (UniProt P19793); assay: ATG_RXRa_TRANS: Attagene TRANS-FACTORIAL HepG2 Assay for human Retinoid X Receptor alpha (RXRa) (AID 2283012)
Outline: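 Measures exogenous chimeric NR-GAL4 activity in transfected HepG2 liver cells after 24 h of dosing. Induced reporter mRNA was detected by RT-PCR with capillary electrophoresis, and gain of signal was analysed against DMSO.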

[16] = ATG_GAL4_TRANS: Attagene TRANS-FACTORIAL HepG2 Assay for GAL4 (Internal Marker) (AID 2282976); settings: HepG2 Attagene TRANS GAL4 internal marker reporter
Outline: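 Liver HepG2 line bearing multiplexed GAL4-UAS reporter constructs; 24 h chemical treatment. Transcripts were quantified as fluorescent fragments on capillary electrophoresis after RT-PCR and HpaI cut, with activity fitted upward from DMSO.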

[17] = BSK_3C_uPAR: BioMAP Diversity Plus: 3C Assay for Urokinase-type plasminogen activator receptor (uPAR) Biomarker Activity (AID 2282998; active = hit-call score of the fitted dose curve at least 0.9, where 1 is the maximum; inactive = score below 0.9); settings: BioMAP 3C HUVEC, uPAR biomarker ELISA; actives raise or lower the signal
Outline: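 In this endothelial cell-based assay, human umbilical vein primary cells were treated with chemicals and harvested at 24 h. uPAR was quantified using ELISA, with gains or losses fitted relative to DMSO controls.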

[18] = BSK_4H_Eotaxin3: BioMAP Diversity Plus: 4H Assay for Eotaxin 3 Biomarker Activity (AID 2283000; active = hit-call score of the fitted dose curve at least 0.9, where 1 is the maximum; inactive = score below 0.9); settings: primary human endothelial cells (HUVEC); actives raise or lower the signal
Outline: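 ELISA quantitation of CCL26 (Eotaxin-3) protein from chemically dosed human vascular endothelial cells at 24 h; increases and decreases both scored relative to DMSO-treated baseline.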

[19] = read-out: Monocyte Chemoattractant Protein-1 (MCP1), CCL2 (gene 6347); assay: BSK_4H_MCP1: BioMAP Diversity Plus: 4H Assay for Monocyte Chemoattractant Protein-1 (MCP1) Biomarker Activity (AID 2283018; active = hit-call score of the fitted dose curve at least 0.9, where 1 is the maximum; inactive = score below 0.9); settings: primary human endothelial cells (HUVEC); actives raise or lower the signal
Outline: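 Endothelial cells from umbilical vein were treated with test chemical, then after 24 h MCP-1 levels were quantified by ELISA; endpoint values came from bidirectional fitting with DMSO as baseline of activity.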

[20] = molecular target: Cellular tumor antigen p53 (Homo sapiens) (UniProt P04637); assay: TOX21_p53_BLA_p2_ratio: Tox21 HCT-116 p53 Agonism Beta-lactamase Assay, Ratio, Phase 2 (AID 2283592)
Outline: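 DMSO-normalized, positive-direction endpoint derived from the 460 nm/530 nm FRET ratio in HCT116 p53 beta-lactamase reporter cells exposed 16 h at 37C and loaded with CCF4-AM for 2 h.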

Measured: AC50

Chain of Cellular tumor antigen p53 (Homo sapiens) (P04637 whole entry, looked up): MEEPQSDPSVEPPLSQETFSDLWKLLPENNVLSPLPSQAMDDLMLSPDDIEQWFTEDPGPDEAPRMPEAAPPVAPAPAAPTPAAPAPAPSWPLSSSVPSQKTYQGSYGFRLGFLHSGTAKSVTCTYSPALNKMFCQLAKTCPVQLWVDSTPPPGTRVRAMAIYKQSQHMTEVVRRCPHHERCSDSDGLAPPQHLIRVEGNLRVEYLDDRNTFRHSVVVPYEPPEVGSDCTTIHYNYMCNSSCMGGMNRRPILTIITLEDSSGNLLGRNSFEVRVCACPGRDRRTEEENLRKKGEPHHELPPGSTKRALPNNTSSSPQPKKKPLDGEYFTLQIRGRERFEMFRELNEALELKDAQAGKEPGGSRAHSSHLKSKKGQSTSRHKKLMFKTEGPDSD
Chain of human RAR-related Orphan Receptor gamma (RORg), RORC (gene 6097) (P51449 whole entry, looked up, the tested form may be a part): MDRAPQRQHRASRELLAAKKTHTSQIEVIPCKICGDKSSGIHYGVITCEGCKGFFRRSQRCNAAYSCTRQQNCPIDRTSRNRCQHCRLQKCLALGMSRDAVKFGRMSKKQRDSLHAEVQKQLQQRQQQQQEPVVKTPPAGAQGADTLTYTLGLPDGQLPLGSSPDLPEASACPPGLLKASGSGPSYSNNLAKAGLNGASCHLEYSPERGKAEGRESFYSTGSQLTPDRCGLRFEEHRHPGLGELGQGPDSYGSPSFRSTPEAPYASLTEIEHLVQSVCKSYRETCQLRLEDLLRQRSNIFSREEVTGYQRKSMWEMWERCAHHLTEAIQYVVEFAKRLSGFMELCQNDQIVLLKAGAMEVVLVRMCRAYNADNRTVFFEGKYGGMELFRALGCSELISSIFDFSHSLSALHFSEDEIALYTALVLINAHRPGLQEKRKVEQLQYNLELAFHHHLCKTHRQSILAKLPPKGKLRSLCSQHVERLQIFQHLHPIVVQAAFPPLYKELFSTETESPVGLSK
Chain of Nuclear receptor subfamily 4 group A member 2 (Homo sapiens) (P43354 whole entry, looked up, the tested form may be a part): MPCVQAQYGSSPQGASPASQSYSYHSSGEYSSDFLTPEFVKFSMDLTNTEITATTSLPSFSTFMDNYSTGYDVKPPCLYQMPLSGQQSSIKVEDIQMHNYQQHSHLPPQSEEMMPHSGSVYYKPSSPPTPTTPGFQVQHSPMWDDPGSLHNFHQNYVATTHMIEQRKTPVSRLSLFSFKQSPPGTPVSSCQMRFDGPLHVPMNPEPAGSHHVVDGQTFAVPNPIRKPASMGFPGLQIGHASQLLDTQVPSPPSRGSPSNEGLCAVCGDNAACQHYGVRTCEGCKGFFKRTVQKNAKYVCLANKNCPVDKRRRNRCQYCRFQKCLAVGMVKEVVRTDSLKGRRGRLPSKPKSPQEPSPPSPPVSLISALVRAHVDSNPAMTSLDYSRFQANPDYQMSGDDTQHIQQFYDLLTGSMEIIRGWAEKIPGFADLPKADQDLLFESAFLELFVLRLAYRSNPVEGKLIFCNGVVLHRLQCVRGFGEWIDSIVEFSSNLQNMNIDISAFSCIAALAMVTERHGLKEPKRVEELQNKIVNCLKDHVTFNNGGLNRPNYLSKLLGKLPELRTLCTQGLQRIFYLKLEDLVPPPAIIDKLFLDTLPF
Chain of human Retinoid X Receptor beta (RXRb), RXRB (gene 6257) (P28702 whole entry, looked up, the tested form may be a part): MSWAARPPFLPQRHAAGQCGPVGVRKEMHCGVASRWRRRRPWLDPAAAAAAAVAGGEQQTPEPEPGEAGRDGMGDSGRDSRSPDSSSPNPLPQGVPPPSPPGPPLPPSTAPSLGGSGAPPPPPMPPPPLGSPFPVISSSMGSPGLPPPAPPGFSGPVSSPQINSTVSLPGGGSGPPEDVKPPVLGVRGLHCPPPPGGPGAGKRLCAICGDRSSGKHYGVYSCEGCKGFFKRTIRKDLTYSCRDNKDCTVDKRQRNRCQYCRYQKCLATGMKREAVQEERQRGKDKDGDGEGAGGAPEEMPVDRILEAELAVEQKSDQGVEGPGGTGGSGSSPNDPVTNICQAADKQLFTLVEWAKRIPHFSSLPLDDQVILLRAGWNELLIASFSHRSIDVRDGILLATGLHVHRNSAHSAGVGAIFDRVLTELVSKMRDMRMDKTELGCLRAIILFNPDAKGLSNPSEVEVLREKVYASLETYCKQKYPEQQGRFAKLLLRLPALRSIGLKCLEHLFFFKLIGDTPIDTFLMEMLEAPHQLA
Chain of Bile acid receptor (Homo sapiens) (Q96RI1 whole entry, looked up): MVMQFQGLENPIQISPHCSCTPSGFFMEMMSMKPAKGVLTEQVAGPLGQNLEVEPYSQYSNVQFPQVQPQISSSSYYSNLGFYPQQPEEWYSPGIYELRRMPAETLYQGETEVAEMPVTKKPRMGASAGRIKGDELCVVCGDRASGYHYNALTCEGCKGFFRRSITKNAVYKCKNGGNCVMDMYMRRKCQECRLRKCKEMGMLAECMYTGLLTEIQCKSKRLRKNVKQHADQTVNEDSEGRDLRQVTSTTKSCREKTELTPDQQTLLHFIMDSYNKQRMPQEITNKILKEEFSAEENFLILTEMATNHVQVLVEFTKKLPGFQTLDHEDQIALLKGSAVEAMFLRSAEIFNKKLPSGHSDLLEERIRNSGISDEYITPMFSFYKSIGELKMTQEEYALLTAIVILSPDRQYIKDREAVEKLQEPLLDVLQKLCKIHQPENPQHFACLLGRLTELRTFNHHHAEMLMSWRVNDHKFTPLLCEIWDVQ
Chain of Oxysterols receptor LXR-beta (Homo sapiens) (P55055 whole entry, looked up, the tested form may be a part): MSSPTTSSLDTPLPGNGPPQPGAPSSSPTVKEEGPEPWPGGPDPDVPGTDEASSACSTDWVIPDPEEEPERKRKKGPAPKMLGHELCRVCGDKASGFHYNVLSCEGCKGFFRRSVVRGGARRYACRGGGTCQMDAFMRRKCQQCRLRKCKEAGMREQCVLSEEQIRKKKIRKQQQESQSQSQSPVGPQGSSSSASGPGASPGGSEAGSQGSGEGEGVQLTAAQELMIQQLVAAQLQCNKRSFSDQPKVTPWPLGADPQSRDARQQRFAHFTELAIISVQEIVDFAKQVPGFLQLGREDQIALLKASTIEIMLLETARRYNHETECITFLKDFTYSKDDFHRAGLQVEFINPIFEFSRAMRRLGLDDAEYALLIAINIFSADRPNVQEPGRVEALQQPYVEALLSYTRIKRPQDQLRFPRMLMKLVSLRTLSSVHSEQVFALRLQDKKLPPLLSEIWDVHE
Chain of human RAR-related Orphan Receptor beta (RORb), RORB (gene 6096) (Q92753 whole entry, looked up, the tested form may be a part): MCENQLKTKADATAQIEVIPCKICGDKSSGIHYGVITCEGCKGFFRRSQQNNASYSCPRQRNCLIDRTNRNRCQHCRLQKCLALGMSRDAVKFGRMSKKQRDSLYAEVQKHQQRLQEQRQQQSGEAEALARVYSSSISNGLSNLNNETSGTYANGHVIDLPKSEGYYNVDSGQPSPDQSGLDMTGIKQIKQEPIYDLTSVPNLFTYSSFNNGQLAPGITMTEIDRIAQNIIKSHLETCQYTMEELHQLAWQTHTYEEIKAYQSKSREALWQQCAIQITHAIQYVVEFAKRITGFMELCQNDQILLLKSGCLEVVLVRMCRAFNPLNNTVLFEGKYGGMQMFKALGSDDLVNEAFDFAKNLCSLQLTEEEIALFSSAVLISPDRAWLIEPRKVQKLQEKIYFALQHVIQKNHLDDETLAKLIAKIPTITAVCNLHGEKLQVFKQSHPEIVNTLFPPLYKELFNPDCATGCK
Chain of Retinoic acid receptor RXR-alpha (Homo sapiens) (P19793 whole entry, looked up, the tested form may be a part): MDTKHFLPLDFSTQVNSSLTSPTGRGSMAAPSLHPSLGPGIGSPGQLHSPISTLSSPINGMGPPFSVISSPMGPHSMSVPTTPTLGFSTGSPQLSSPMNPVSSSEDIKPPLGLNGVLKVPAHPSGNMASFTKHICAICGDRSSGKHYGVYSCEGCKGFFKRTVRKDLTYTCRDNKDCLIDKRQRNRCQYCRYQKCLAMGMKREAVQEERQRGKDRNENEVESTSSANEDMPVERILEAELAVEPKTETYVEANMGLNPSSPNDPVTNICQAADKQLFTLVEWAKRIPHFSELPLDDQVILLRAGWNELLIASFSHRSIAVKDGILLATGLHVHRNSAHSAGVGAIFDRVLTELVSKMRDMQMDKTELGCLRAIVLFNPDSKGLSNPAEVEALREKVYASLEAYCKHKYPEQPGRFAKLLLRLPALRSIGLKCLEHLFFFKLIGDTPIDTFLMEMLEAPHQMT
Chain of human Peroxisome Proliferator-activated Receptor alpha (PPARa), PPARA (gene 5465) (Q07869 whole entry, looked up, the tested form may be a part): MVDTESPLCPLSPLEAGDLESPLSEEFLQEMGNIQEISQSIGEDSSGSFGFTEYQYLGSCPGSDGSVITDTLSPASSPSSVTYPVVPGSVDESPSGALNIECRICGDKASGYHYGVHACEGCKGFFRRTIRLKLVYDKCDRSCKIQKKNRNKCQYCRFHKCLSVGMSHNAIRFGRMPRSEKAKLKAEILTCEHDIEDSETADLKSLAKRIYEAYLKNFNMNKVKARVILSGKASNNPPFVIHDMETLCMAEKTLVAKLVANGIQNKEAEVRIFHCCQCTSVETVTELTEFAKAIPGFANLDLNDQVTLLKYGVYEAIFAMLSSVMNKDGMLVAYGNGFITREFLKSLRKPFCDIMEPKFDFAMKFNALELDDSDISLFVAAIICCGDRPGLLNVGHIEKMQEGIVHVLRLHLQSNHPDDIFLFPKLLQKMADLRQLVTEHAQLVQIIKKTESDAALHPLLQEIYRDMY

CCOP(=O)(OCC)Oc1ccc([N+](=O)[O-])cc1
inactive: [1] | [2] | [3] | [4] | [5] | [6] | [7] | [8] | [9] | [10]

C[N+](C)(C)CC(=O)[O-]
inactive: [11] | [2] | [12] | [13] | [5] | [14] | [15] | [6]

COc1ccc(CO)cc1
inactive: [1] | [2] | [16] | [3] | [17] | [18] | [13] | [5] | [14] | [15] | [6] | [19] | [7] | [20] | [8]

C=CC(=O)OCCO
active: [2] 59.1 µM
inactive: [12] | [13] | [5] | [15] | [20] | [8] | [10]

Clc1ccc(-c2ccccc2)cc1
inactive: [1] | [2] | [16] | [4] | [12] | [17] | [15] | [6]
active: [18] 30.5 µM | [19] 27.5 µM

Cl/C=C\CCl
inactive: [11] | [2] | [16] | [4] | [13] | [14] | [6]

N#CCNCC#N
inactive: [11] | [16] | [4] | [12] | [13] | [5] | [14] | [15] | [20]

O=[N+]([O-])c1ccc(Cl)cc1
inactive: [2] | [3] | [12] | [17] | [18] | [13] | [14] | [19] | [20] | [9] | [10]

Cc1cc(C)c(C2=C(OC(=O)CC(C)(C)C)C3(CCCC3)OC2=O)c(C)c1
inactive: [1] | [2] | [16] | [4] | [12]

C=CCN(CC=C)C(=O)C(Cl)Cl
inactive: [11] | [16] | [17] | [18] | [19] | [20] | [8] | [9] | [10]

CN(N=O)c1ccccc1
inactive: [1] | [2] | [3] | [13] | [5]

C[C@]12CC[C@H](O)C[C@H]1CC[C@@H]1[C@@H]2C[C@@H](O)[C@]2(C)[C@@H](C3=CC(=O)OC3)CC[C@]12O
inactive: [1] | [11] | [2] | [3] | [4] | [12] | [14] | [15] | [6]
active: [13] 1.78 µM | [5] 1.29 µM

O=[N+]([O-])C=Cc1ccccc1
inactive: [3] | [13] | [5] | [14] | [15] | [6] | [10]
active: [1] 46.8 µM | [11] 61.5 µM | [17] 5.53 µM | [18] 9.12 µM | [19] 8.93 µM | [7] 27.2 µM | [20] 8.76 µM

CC1OC(C)OC(C)O1 (stereo not given)
inactive: [1] | [11] | [16] | [4] | [5] | [7] | [20] | [8] | [10]
active: [8] 34.1 µM

SCc1ccco1
inactive: [1] | [11] | [4] | [12] | [6]
active: [13] 33 µM

O=C(O)C(Br)Br
inactive: [1] | [16] | [14] | [7] | [20] | [8] | [9] | [10]

O=S(=O)(O)OOS(=O)(=O)O
inactive: [2] | [3] | [12] | [14] | [6]

O=[N+]([O-])O.O=[N+]([O-])O.[Cd]
inactive: [16] | [3] | [4] | [12] | [5] | [15] | [9]
active: [7] 59.2 µM

CC(C)(Cl)Cl
inactive: [16] | [3] | [13] | [20] | [8]

c1ccc(Nc2ccc3ccccc3c2)cc1
inactive: [1] | [3] | [4] | [12] | [18] | [13] | [7] | [20] | [10]
active: [11] 39.8 µM | [17] 20 µM | [19] 30.7 µM | [7] 63.2 µM | [20] 74.9 µM | [9] 73.9 µM and 83 µM | [10] 73.5 µM
